Data as given in the supplement of paper PMC12494721.
Where a name gives a salt, the structure may show the parent alone.

Key:
Settings in all cases: incubation time: 27 h, anaerobic, 37 °C;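 for the amine columns active = adjusted P below 0.05 in both replicates with a change the same way and a mean fold change under 0.8 or over 1.25; inactive = the rest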
[1] = tested on: Clostridium sporogenes DSM 1664; assay: growth (OD595) fold change vs plate DMSO controls (fold change (ratio)); higher = more growth
Summary of the method: (§1)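 Anaerobic 27 h, 37 °C mGAM 96-well cultures were shaken, then read for absorbance at 595 nm. Values were blank-subtracted and corrected for compound background using 20 µM compound solutions in water. A calibration factor of 5 converted them to OD. Growth is the fold change versus the median of plate DMSO controls. Fold changes above 1.5 were set to NA, and values are the mean of 2 biological replicates.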

[2] = tested on: Escherichia coli IAI1; assay: as above
Summary of the method: as §1

[3] = tested on: Klebsiella aerogenes DSM 30053; assay: as above
Summary of the method: as §1

[4] = tested on: Ruminococcus gnavus DSM 108212; assay: as above
Summary of the method: as §1

[5] = tested on: Klebsiella aerogenes DSM 30053; assay: fold change of Histamine concentration vs plate DMSO controls (fold change (ratio)); higher = more amine produced, active = hit call of the paper (significant change in both replicates, either direction)
Summary of the method: (§2)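 Using LC–triple-quadrupole MS with dynamic MRM, amines were quantified against external calibration curves and corrected for drift within each batch. Samples were whole anaerobic mGAM cultures of four gut strains, grown 27 h at 37 °C from OD 0.1 before 1:1 dilution, extracted with cold acetonitrile/methanol containing 0.1% formic acid and centrifuged. Compounds were present at 20 µM final (sweeteners at 50 µM final). The numbers are fold changes versus plate DMSO controls, each the mean of 2 biological replicates.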

[6] = tested on: Clostridium sporogenes DSM 1664; assay: fold change of Tryptamine concentration vs plate DMSO controls (fold change (ratio)); higher = more amine produced, active = hit call of the paper (significant change in both replicates, either direction)
Summary of the method: as §2

[7] = tested on: Ruminococcus gnavus DSM 108212; assay: as above
Summary of the method: as §2

[8] = tested on: Escherichia coli IAI1; assay: fold change of Putrescine concentration vs plate DMSO controls (fold change (ratio)); higher = more amine produced, active = hit call of the paper (significant change in both replicates, either direction)
Summary of the method: as §2

[9] = tested on: Klebsiella aerogenes DSM 30053; assay: as above
Summary of the method: as §2

[10] = tested on: Escherichia coli IAI1; assay: fold change of Cadaverine concentration vs plate DMSO controls (fold change (ratio)); higher = more amine produced, active = hit call of the paper (significant change in both replicates, either direction)
Summary of the method: as §2

[11] = tested on: Klebsiella aerogenes DSM 30053; assay: as above
Summary of the method: as §2

[12] = tested on: Ruminococcus gnavus DSM 108212; assay: fold change of 2-Phenylethylamine concentration vs plate DMSO controls (fold change (ratio)); higher = more amine produced, active = hit call of the paper (significant change in both replicates, either direction)
Summary of the method: as §2

| Structure (SMILES) | growth [1] | growth [2] | growth [3] | growth [4] | fold change of Histamine concentration [5] | fold change of Tryptamine concentration [6] | fold change of Tryptamine concentration [7] | fold change of Putrescine concentration [8] | fold change of Putrescine concentration [9] | fold change of Cadaverine concentration [10] | fold change of Cadaverine concentration [11] | fold change of 2-Phenylethylamine concentration [12] |
| --- | --- | --- | --- | --- | --- | --- | --- | --- | --- | --- | --- | --- |
| CCCCc1oc2ccccc2c1C(=O)c1cc(I)c(OCCN(CC)CC)c(I)c1 [Amiodarone hydrochloride] (20 µM) | 1.17 | 1.02 | 0.991 | 0.65 | 1.06 (inactive) | 1.1 (inactive) | 0.75 (active) | 0.96 (inactive) | 1.02 (inactive) | 1.04 (inactive) | 0.985 (inactive) | 0.89 (inactive) |
| CC(=O)[C@H]1CC[C@H]2[C@@H]3CCC4=CC(=O)CC[C@]4(C)[C@H]3CC[C@]12C [Progesterone] (20 µM) | 1.08 | 1.02 | 1.05 | 0.651 | 0.893 (inactive) | 1.04 (inactive) | 0.981 (inactive) | 1.07 (inactive) | 0.961 (inactive) | 1.03 (inactive) | 1.02 (inactive) | 0.95 (inactive) |
| CNNCc1ccc(C(=O)NC(C)C)cc1 [Procarbazine hydrochloride] (20 µM) | 1.03 | 1.07 | 1.02 | 1.27 | 1.05 (inactive) | 1.02 (inactive) | 1.03 (inactive) | 1.02 (inactive) | 0.983 (inactive) | 0.984 (inactive) | 1 (inactive) | 1.06 (inactive) |
| Cn1c(=O)c2c(ncn2CC2OCCO2)n(C)c1=O [Doxofylline] (20 µM) | 1.05 | 0.975 | 0.973 | 1.18 | 1.08 (inactive) | 1.05 (inactive) | 1.06 (inactive) | 0.999 (inactive) | 1.01 (inactive) | 1 (inactive) | 0.993 (inactive) | 1.1 (inactive) |
| CC(C)OC(=O)CCC/C=C\C[C@@H]1[C@@H](CC[C@@H](O)CCc2ccccc2)[C@H](O)C[C@@H]1O [Latanoprost] (20 µM) | 0.975 | 1 | 0.984 | 1.44 | 1.11 (inactive) | 0.828 (inactive) | 0.542 (active) | 0.928 (inactive) | 1.04 (inactive) | 0.939 (inactive) | 1 (inactive) | 0.649 (inactive) |
| CC(C(=O)O)c1ccc(C(=O)c2cccs2)cc1 (centres undefined) [Suprofen] (20 µM) | 1.08 | 0.983 | 0.986 | 0.974 | 1.03 (inactive) | 1.04 (inactive) | 1.09 (inactive) | 0.954 (inactive) | 0.995 (inactive) | 1.01 (inactive) | 0.986 (inactive) | 1.08 (inactive) |
| CC(C)Cc1ccc(CC(=O)O)cc1 [Ibufenac] (20 µM) | 1.08 | 1.1 | 1.06 | 1.24 | 0.908 (inactive) | 1.04 (inactive) | 1 (inactive) | 1.06 (inactive) | 1.01 (inactive) | 0.994 (inactive) | 1.01 (inactive) | 0.976 (inactive) |
| CN(C)CCC=C1c2ccccc2C=Cc2ccccc21 [Cyclobenzaprine hydrochloride] (20 µM) | 0.862 | 1.01 | 0.985 | 0.869 | 1.06 (inactive) | 1.19 (inactive) | 0.915 (inactive) | 0.987 (inactive) | 1 (inactive) | 1.01 (inactive) | 0.985 (inactive) | 0.921 (inactive) |
| CCOC(=O)C1=C[C@@H](OC(CC)CC)[C@H](NC(C)=O)[C@@H](N)C1 [Oseltamivir phosphate] (20 µM) | 0.866 | 0.987 | 1.01 | 1.01 | 1.03 (inactive) | 1.05 (inactive) | 1.03 (inactive) | 1.02 (inactive) | 1 (inactive) | 1.03 (inactive) | 1 (inactive) | 1.05 (inactive) |
| CC1(C)S[C@@H]2[C@H](NC(=O)[C@H](C(=O)O)c3ccsc3)C(=O)N2[C@H]1C(=O)O [Ticarcillin sodium] (20 µM) | 0 | 1.22 | 1.02 | 0 | 1.04 (inactive) | 0.0277 (active) | 0.0454 (active) | 1.21 (inactive) | 1.02 (inactive) | 1.44 (active) | 0.996 (inactive) | 0.0536 (active) |
| CCN(CC)CCOCCOC(=O)C(CC)(CC)c1ccccc1 [Oxeladin citrate] (20 µM) | 1.05 | 0.997 | 1 | 1.01 | 0.957 (inactive) | 1.01 (inactive) | 0.889 (inactive) | 1.01 (inactive) | 1.02 (inactive) | 1.01 (inactive) | 0.994 (inactive) | 0.865 (inactive) |
| CNCC[C@@H](Oc1ccccc1C)c1ccccc1 [Tomoxetine hydrochloride] (20 µM) | 1.11 | 1.01 | 0.98 | 1.1 | 0.978 (inactive) | 1.1 (inactive) | 1 (inactive) | 0.969 (inactive) | 0.968 (inactive) | 0.989 (inactive) | 1 (inactive) | 1.05 (inactive) |
| NS(=O)(=O)c1cc2c(cc1Cl)N=C(CSCc1ccccc1)NS2(=O)=O [Benzthiazide] (20 µM) | 1.1 | 0.998 | 1.02 | 1.08 | 0.978 (inactive) | 0.983 (inactive) | 0.961 (inactive) | 0.975 (inactive) | 0.993 (inactive) | 1.02 (inactive) | 0.993 (inactive) | 0.939 (inactive) |
| Cc1ccc(S(=O)(=O)NC(=O)NN2CC3CCCC3C2)cc1 (centres undefined) [Gliclazide] (20 µM) | 1.15 | 1.06 | 0.986 | 0.999 | 1.04 (inactive) | 1.06 (inactive) | 1.12 (inactive) | 0.995 (inactive) | 1 (inactive) | 0.883 (inactive) | 1 (inactive) | 1.12 (inactive) |
| C(=C\c1ccccc1)/CN1CCN(C(c2ccccc2)c2ccccc2)CC1 [Cinnarizine] (20 µM) | 1.09 | 0.964 | 0.991 | 0.67 | 0.941 (inactive) | 0.969 (inactive) | 0.824 (inactive) | 0.993 (inactive) | 0.998 (inactive) | 0.991 (inactive) | 1 (inactive) | 0.878 (inactive) |
| CCCCC(CC)CN1CN(CC(CC)CCCC)CC(C)(N)C1 (centres undefined) [Hexetidine] (20 µM) | 1.05 | 1.07 | 1.11 | 1.45 | 0.978 (inactive) | 1.23 (inactive) | 0.898 (inactive) | 1.05 (inactive) | 0.987 (inactive) | 1.04 (inactive) | 1.01 (inactive) | 1.05 (inactive) |
| COc1cc2c(cc1OC)CC(=O)N(CCCN(C)C[C@H]1Cc3cc(OC)c(OC)cc31)CC2 [Ivabradine hydrochloride] (20 µM) | 1.05 | 0.995 | 0.986 | 0.903 | 1.02 (inactive) | 1.01 (inactive) | 1.1 (inactive) | 0.924 (inactive) | 0.937 (inactive) | 0.895 (inactive) | 1.01 (inactive) | 1.1 (inactive) |
| CCCOC(=O)NCCCN(C)C (20 µM) | 1.08 | 0.981 | 0.968 | 1.17 | 1.06 (inactive) | 1.05 (inactive) | 1.09 (inactive) | 0.952 (inactive) | 0.821 (inactive) | 0.93 (inactive) | 1.05 (inactive) | 1.22 (inactive) |
| OC[C@H]1OC(O)[C@H](O)[C@@H](O)[C@@H]1O (some centres undefined) [Glucose/Dextrose] (50 µM) | 1.15 | 0.989 | 1.01 | 1.19 | 1.03 (inactive) | 1.01 (inactive) | 0.971 (inactive) | 0.982 (inactive) | 0.872 (inactive) | 1.11 (inactive) | 1.09 (inactive) | 0.935 (inactive) |
| O=C(OCCOCCO)c1ccccc1Nc1cccc(C(F)(F)F)c1 [Etofenamate] (20 µM) | 1.2 | 1.09 | 1.1 | 1.2 | 0.902 (inactive) | 0.955 (inactive) | 0.883 (inactive) | 1.05 (inactive) | 0.998 (inactive) | 1.02 (inactive) | 1.02 (inactive) | 0.861 (inactive) |
| O=C1c2cccc(O)c2C(=O)c2c(O)cccc21 [Danthron] (20 µM) | 0.931 | 1.21 | 1.01 | 0.841 | 0.93 (inactive) | 1.02 (inactive) | 1 (inactive) | 1.24 (inactive) | 0.975 (inactive) | 1 (inactive) | 1.01 (inactive) | 0.965 (inactive) |
| Fc1ccc([C@@H]2CCNC[C@H]2COc2ccc3c(c2)OCO3)cc1 [Paroxetine hydrochloride] (20 µM) | 1.01 | 1.06 | 0.971 | 0.929 | 1.05 (inactive) | 0.925 (inactive) | 0.833 (inactive) | 0.692 (inactive) | 0.991 (inactive) | 1.69 (active) | 0.991 (inactive) | 0.885 (inactive) |
